Source: PubChem BioAssay (National Center for Advancing Translational Sciences (NCATS))
Pf Dd2 growth = blocks in vitro growth of P. falciparum Dd2; hit rate 4.3% among 120,000; P. falciparum Dd2 growth, SYBR Green, 72 h; Potency, µM (series often up to 28.9 µM), usual class: inhibitors; active = well fitted inhibition curve with a large enough effect; note: nearly all actives have a fitted effect of over 65% in size
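Readout: SYBR Green fluorescence, 485 nm excitation, 535 nm emission, after ~16 h lysis at 37C. Before that, Dd2-infected red cells (2.5% hematocrit) grew 72 h with compound, 29 uM top final concentration.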
Each line names hits and unclear results; the compound was inactive in the other large screens. The entries come from a sample that favours hits as a whole.

CCn1c(C2CCN(S(=O)(=O)c3cccc(Br)c3)CC2)nn(C)c1=O	none
CC(C)NC(=O)c1nc(-c2cc(Cl)cc(Cl)c2)c2ccccn12	none
Cc1ccc(C(=O)N2CCC3(CC2)N=C(c2ccc(Cl)cc2)NO3)cc1F	none
CCCNC1CNC1	none
CCCCNC(=O)C1c2ccccc2C(=O)N(Cc2ccccc2)C12CCCC2 (stereo not given)	none
CC(C)(C)C(=O)N[C@H]1C[C@@H](Cc2cc(COc3ccccc3)on2)C1(C)C	none
CN(Cc1ccc(C(F)(F)F)cc1)Cc1cccn1C	none
Cc1ccc(-c2cc3c(=O)n(CCNC(=O)c4cccc(Cl)c4)ccn3n2)c(C)c1	none
CCn1ncc(N2CCC(NC(=O)CN(C)C)CC2)cc1=O	none
Cc1cc(Nc2ccc(Cl)cc2C)nc(-n2nc(C)cc2C)n1	Pf Dd2 growth 3.5µM
COCc1ncc(C)n1CCNC(=O)c1cc(-c2cc(C)ccc2C)n[nH]1	none
Cc1nn2c(c1-c1ccccc1OCc1ccccc1)N(Cc1cccc(O)c1)CCC2	Pf Dd2 growth 2.2µM
COc1ccc(OC)c(-c2n[nH]c3c2CC(=O)N(CCOc2ccccc2)C3)c1	none
O=C1c2ccccc2CN1C1CCN([S+](=O)([O-])c2ccccc2)CC1	none
Cc1ccc2nc(Cl)c3cc(C(=O)NC4CCCCCC4)sc3c2c1	none
CN(Cc1ccc(OC(F)(F)F)cc1)Cc1ccccc1C(F)(F)F	none
CN(C)C(=O)N1CCC2(CC1)CN(C(=O)CCCN)Cc1ccccc1O2	none
CNC(=O)[C@H]1C[C@H](Oc2ccccc2)CN1C(=O)NCc1ccc(C)cc1	none
O=C(NCCc1ccccc1)c1c[nH]c2ncccc12	none
COCCN1C(=O)c2ccccc2C(C(=O)NCc2ccccc2)C12CCCCC2 (stereo not given)	none
O=C(NCc1cccnc1)c1nc(-c2ccc(F)cc2)c2ccccn12	none
O=C1N(Cc2cccc(F)c2F)CCCC1(O)CN1CCOCC1 (stereo not given)	none
Cc1noc([C@@H]2CN(Cc3c(C)n[nH]c3C)C[C@H]2CO)n1	none
COc1ccc(C(=O)N2CCC23Cc2ccccc2NC3=O)cc1 (stereo not given)	none
COc1cc(NC(=O)O[C@@H]2CC[C@]3(C)C(CC[C@@H](O)[C@H]3CC(=O)N3CCCCC3)[C@]2(C)CO)cc(OC)c1OC (stereo not given in full)	Pf Dd2 growth 5µM
Fc1ccc2cnc(N3CCC(N[C@H]4C[C@@H]5OCC[C@H]45)CC3)nc2c1	Pf Dd2 growth 8.9µM
COc1ccc2[nH]cc(CCNC(=O)C3(Cc4ccccc4)CCCCC(=O)N3)c2c1 (stereo not given)	Pf Dd2 growth 2µM
COc1ccc(CN2CCC(C3CCNC3)CC2)c(OC)c1 (stereo not given)	none
COc1cccc(CCN2CC[C@H]3CN(C(=O)c4ccccc4)CC[C@H]3CC2=O)c1OC	none
COc1ccc(C2(C(=O)N3C[C@@H](C(N)=O)[C@H](c4n[nH]c(C)n4)C3)CC2)cc1	none
CCOc1ccc(C(=O)N2CCCC(n3cc(-c4nc(C5CC5)no4)nn3)C2)cc1 (stereo not given)	none
COc1ccccc1C(=O)N1CCn2c(nn(-c3ccc(C(F)(F)F)cc3)c2=O)C1	none
CC1CCC(NC(=O)c2ccc3c(c2)N(Cc2ccccc2F)C(=O)c2ccccc2S3=O)CC1 (stereo not given)	Pf Dd2 growth 10µM
Cc1c(C(=O)NCc2ccccc2Cl)sc2nc(-c3ccc(F)cc3)cn12	none
CC(=O)Nc1cccc(-c2cc(-c3ccncc3)c3cncn3c2)c1	none
COc1ccc(S(=O)(=O)N[C@H]2[C@H](O)[C@H](O)C[C@@H]2c2ccc(C(F)(F)F)nc2)cc1	none
CCCCNC(=O)c1nnn2c1COC(c1ccc(C)cc1)C2 (stereo not given)	none
CN(C)c1ccc(C(=O)N2CCCC(COc3ccccc3C(=O)N3CCCC3)C2)cc1 (stereo not given)	Pf Dd2 growth 6.3µM
COc1cccc(-c2cc(-c3c(C)noc3C)c3cncn3c2)c1OC	none
COc1ccccc1C(=O)NC1CCN(c2cc(-c3ccc(Cl)cc3)[nH]n2)CC1	none
CC1CCN(C(=O)CSc2n[nH]c(-c3ccc(F)cc3)n2)CC1	none
COc1ccc(NC(=O)Cn2ccn3nc4c(c3c2=O)CCCCC4)cc1OC	none
Cc1oc(-c2ccc(Cl)cc2)nc1CN1C(=O)CN=C(c2ccccc2)c2cc(Cl)ccc21	none
Cc1nc2ccccc2n1CCc1nc2c3ccccc3nc(SCC(=O)Nc3ccc(Br)cc3F)n2n1	none
COc1ccc(-c2nnc3ccc(N(C)Cc4ccccc4)nn23)nc1	Pf Dd2 growth 7.9µM
COc1cccc(C(=O)N2CCN(c3nc4ncccc4o3)CC2)c1	none
O=C1CC(c2ccccc2)N(C(=O)CNC(=O)c2cccnc2)CCCCCCN1 (stereo not given)	none
Cc1ncsc1C(=O)N1CC(COc2ccccc2)C2(C1)CN(c1ccccc1)C2 (stereo not given)	none
CCOc1ccc(-c2cn3c(n2)sc2cc(C(=O)NCCc4ccc(OC)cc4OC)ccc23)cc1	Pf Dd2 growth 5.62µM
CCc1ccc(CN2CCOC(Cc3ccc(OC)cc3)C2)o1 (stereo not given)	none
COc1cc(C(=O)N2CCN(CCc3ccncc3)CC2)cc(OC)c1OC	none
Cn1cccc1CN1CCCC(COc2ccccc2C(=O)N2CCCCC2)C1 (stereo not given)	none
O=C(O)C[C@@H]1CCN(C(=O)C2CC2)C[C@@H]1CCN1CCC(C(=O)O)CC1	none
COCCn1c(C)cnc1CC1CCN(C(=O)C2CC2)CC1	none
CC(CNC(=O)C1CCN(C(=O)c2ncn3c2COC(c2ccccc2)C3)CC1)c1ccccc1 (stereo not given)	none
C=CCC1(CO)CCCN(CCOc2ccc(C)cc2Cl)C1 (stereo not given)	Pf Dd2 growth 8.9µM
CS(=O)(=O)N1C[C@H]2CCN(C(=O)c3cc[nH]c(=O)c3)C[C@H]21	none
O=C(O)c1cccc(C2CCCN(C(=O)CCCn3ccnc3)C2)c1 (stereo not given)	none
CCOc1ccc(-c2cn3c(n2)sc2cc(C(=O)NCCCN(CC)CC)ccc23)cc1	Pf Dd2 growth 2.82µM
CC(=O)Nc1ccc(S(=O)(=O)Nc2nc3n(n2)C(c2ccccc2)C=C(c2ccc(Cl)cc2)N3)cc1 (stereo not given)	none
COc1ccc(F)cc1CN1CCc2[nH]cnc2C1c1cccc(C#N)c1 (stereo not given)	Pf Dd2 growth 5.6µM
CCNc1ncnc2sc3c(c12)CCN(Cc1ccc[nH]1)C3	Pf Dd2 growth 1µM
CCNC(=O)Nc1ccc([C@H]2OCC(=O)N(Cc3scnc3C)[C@@H]2CO)cc1	none
Cc1ncc2c(c1CNC(=O)CCc1ccc(=O)[nH]n1)CCNC2	none
Cc1cccc(C)c1OCc1nc2c3c(-c4ccccc4)c(-c4ccccc4)oc3ncn2n1	none
COc1ccc(CN2CCCn3nc(C)c(-c4ccccc4Oc4ccccc4)c32)cc1O	Pf Dd2 growth 1.3µM
NC(=O)CNC(=O)C1=C[C@@H](NC(=O)NC2CCCCC2)[C@@H](O)[C@H](O)C1	none
O=C(NCCc1ccncc1)C1CN(C(=O)CCC2CCCC2)CC12CCOCC2 (stereo not given)	none
CCc1noc(-c2ccn3c(CNC(=O)c4ccc(F)c(Cl)c4)nnc3c2)n1	none
O=C(Nc1ccc(Cl)cc1)c1cc2c(-c3ccccc3)nn(-c3ccccc3)c2s1	Pf Dd2 growth 1.1µM
COc1ccc(-c2cc(CC3(NCc4ccccc4O)COC3)no2)cc1	none
COC(=O)CNC(=O)c1nc(-c2ccc(F)cc2)c2ccccn12	none
CCn1ccc(C(=O)N2CCC(N3CC(OCC4CC4)C34CCOCC4)CC2)n1 (stereo not given)	none
COc1ccc(C2NC(=O)NC(C)=C2C(=O)Nc2ccccc2)cc1OC (stereo not given)	none
Cc1oc(-c2ccc(Cl)cc2)nc1CN1C(=O)CN=C(c2ccccc2)c2ccccc21	none
COCCOC1CN(C2CCN(Cc3ccc(C)o3)CC2)C12CCCCC2 (stereo not given)	Pf Dd2 growth 5µM
C#CCN(C)Cc1nc(C2(O)CCN(CC3CC3)CC2)cs1	none
